Among the data in PubChem BioAssay AID720541 (National Center for Advancing Translational Sciences (NCATS), 2013) are Potency values, retold here.

The campaign covered roughly 1,300 compounds. About 420 (32%) were called active. Another 32% or so got no clear call; they are omitted. Calls come from the whole dose curve; as a rule, active = well fitted inhibition curve with a large enough effect; inconclusive = small, poorly fitted or top-dose-only effect; inactive = no such curve, though single readings can be large or run the other way. The list shows a part of the results. A call without a number means that no potency is given here.
Potency is the fitted concentration of half-maximal effect.

This experiment deals with C-terminal-binding protein 1 (Homo sapiens) (UniProt Q13363). Put plainly: qHTS for Inhibitors of the Phosphatase Activity of Eya2: Carboxyl-terminal binding protein (CtBP) Counterscreen for Cherry-picked Compounds. Note: nearly all actives have a fitted effect of over 65% in size. To be noted: purified protein-protein binding, AlphaScreen, 3 h; series mostly up to 46.1 µM. In outline: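 AlphaScreen using 25 nM GST-E1A with 25 nM CtBP-6xHIS; compounds at 2.5 nM–46 uM final, 2 h at room temperature, then donor/acceptor beads (20 ug/mL) for 1 h in the dark. Signal normalized to E1A peptide inhibitor (maximum inhibition) and DMSO.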
Regarding `CCC(C)Nc1ccc(NC(C)CC)cc1` (stereo not given), the Potency was 0.0849 µM (active).
To `CC1CCCN(c2ccc3nc4ccccc4c(=O)n3n2)C1` (stereo not given) belongs 7.57 µM (active); to `O=C(O)c1ccc2c(=O)n3cc(C(=O)c4ccccc4O)cc(Cl)c3nc2c1`, 12 µM (active).
As for `COc1ccc2c(c1)c1nnc(SC(C)C)nc1n2C`, the Potency is 4.78 µM (active).
As to `CC1C(c2ccccc2)=Nn2c(=O)n(-c3ccccc3)c(=O)n21` (stereo not given), the Potency entry is “inactive”.
In the case of `CCC(C)Nc1nc(-c2ccccn2)nc2ccccc12` (stereo not given), the Potency is 9.53 µM (active).
As for `COc1ccc(Nc2nc(-c3c(C)nc4ncccn34)cs2)cc1`, the Potency is 2.69 µM (active).
In the case of `CCC(=O)c1cn(CC(=O)Nc2c(C)cccc2C)c2ccccc12`, the Potency result is “inactive”.
`Cc1cccc(C)c1OCc1cc(C(=O)N2CCN(c3ccccc3)CC2C)no1` (stereo not given): the Potency entry is “inactive”.
To `COc1ccc(NC(=O)c2ccc(CN3CCc4ccccc4C3)cc2)c(OC)c1` belongs “inactive”; to `Cc1ccccc1Nc1c(-c2ccccn2)nc2ccccn12`, 2.69 µM (active).
Under `Cc1ccc(OCCSc2nc3ccccc3n2CCC(=O)O)c(C(C)C)c1` stands “inactive”; under `NC(=O)C1CCN(CC(=O)Nc2ccc3c(c2)OCO3)CC1`, “inactive”; under `Cc1cc(C)nc(-n2nc(C)cc2NC(=O)c2cc3ccccc3oc2=O)n1`, 4.78 µM (active).
For the compound `O=[N+]([O-])c1ccc(/C=C2\C=Cc3ccccc32)cc1`, the Potency was 7.57 µM (active).
As to `CNc1ccc(/C=C2\C=Cc3ccccc32)cc1OC`, the Potency is 8.49 µM (active).
To `O=C(Nc1ccc(F)cc1)c1ccc2[nH]c(=O)c(=O)[nH]c2c1` belongs 1.9 µM (active); to `O=C(O)/C=C/C(=O)Nc1ccc2c(c1)C(=O)c1ccccc1C2=O`, 7.57 µM (active); to `O=S(=O)(c1ccccc1)[C@@]1(c2ccccc2)C[C@@H]2ON=C(c3cccc(-c4ccccc4)c3)[C@@H]2C1`, “inactive”.
Turning to `CN1/C(=C\C(=S)NC(=O)c2ccccc2Cl)C(C)(C)c2ccccc21`, the Potency was 15.1 µM (active).
As to `Cc1nn2c(c1-c1ccccc1)NC1=C(C(=O)CCC1)C2c1ccccc1` (stereo not given), the Potency result was “inactive”.
In the case of `CC1CCC2C(=O)N(c3ccc(C(=O)Oc4cccc5cccnc45)cc3)C(=O)C2C1` (stereo not given), the Potency was 6.01 µM (active).
In the case of `Cc1cc(C(=O)c2ccccc2)cc(C)c1O`, the Potency entry is “inactive”.
`Cc1cc(Nc2ccc([N+](=O)[O-])cc2)c2ccccc2n1`: the Potency entry is “inactive”.
To `CC1(C)Nc2cccc3c(N=Nc4ccc(N=Nc5ccccc5)c5ccccc45)ccc(c23)N1` belongs 3.38 µM (active); to `CN(C)S(=O)(=O)n1cnc2ccccc21`, “inactive”; to `COc1cnc(-c2ccccn2)nc1Oc1ccc(C(C)(C)C)cc1`, 3.38 µM (active).
For `COc1ccc(-c2cn(Cc3ccc4c(c3)C(=O)c3ccccc3C4=O)nn2)cc1`, the Potency entry was “inactive”.
`Cc1cc(O)c(-c2cc(O)c(C)cc2O)cc1O`: the Potency result is “inactive”.
For `CC1CCC(=NNc2ccc(C(F)(F)F)cc2[N+](=O)[O-])CC1` (stereo not given), the Potency is 8.49 µM (active).
Regarding `CC(=O)Nc1ccc(S(=O)(=O)Nc2cccc3cccnc23)cc1`, the Potency is 4.26 µM (active).
On to `Cn1c(=O)c(N)c2c3c(c(Br)ccc31)C(=O)c1ccccc1-2`, for which the Potency was 9.53 µM (active).
`FC(F)(F)c1ccc(CN2C[C@@H]3C(c4ccc(Cl)nc4)C4(c5cccnc5)CC3(C4)[C@H]2c2ccccc2)cc1` (stereo not given in full): the Potency entry was “inactive”.
Consider `CC1Cc2ccccc2N1C(=O)C1CCCN1S(=O)(=O)c1ccc(Cl)cc1` (stereo not given), for which the Potency result is “inactive”.
Take `N#C/C(=C\c1ccc(-c2ccc(C(=O)O)cc2)o1)C(=O)Nc1ccc(F)cc1`: the Potency was 7.57 µM (active).
Consider `Oc1[nH]c2ccccc2c1N=Nc1nc2ccccc2s1`, for which the Potency entry is “inactive”.
For the compound `Cn1nnnc1SCC(=O)Nc1ccc2c(c1)OCO2`, the Potency entry was “inactive”.
Regarding `CCOC(=O)C(C)Sc1nc(-c2ccccn2)ncc1OC` (stereo not given), the Potency is 2.39 µM (active).
In the case of `CN(C)c1ccc(C(=C2C=CC(=[N+](C)C)C=C2)c2ccc(N(C)C)cc2)cc1`, the Potency is 3.79 µM (active).
For `O=C(Nc1ccc2nc(-c3ccco3)c(-c3ccco3)nc2c1)N1CCCC1`, the Potency was 16.9 µM (active).
As to `CCOc1ccccc1O[C@H](c1ccccc1)[C@H]1CNCCO1`, the Potency result was “inactive”.
To `O=C(COC(=O)c1cc(S(=O)(=O)N2CCOCC2)ccc1O)Nc1ccc2c(c1)OCO2` belongs “inactive”; to `COc1ccc(-c2coc3cc4oc(=O)c(CC(=O)O)c(C)c4cc23)cc1`, 13.5 µM (active); to `CCCNC(=O)C1(C)CCN(Cc2cccc(OC(=O)c3ccccc3)c2)C1` (stereo not given), “inactive”.
For `O=C(CC1(O)C(=O)Nc2ccccc21)c1ccccc1` (stereo not given), the Potency entry is “inactive”.
To `Cc1c(C(=O)O)cccc1-c1ccc(/C=C2\SC(=O)NC2=O)o1` belongs “inactive”.
Consider `O=C(O)c1c(C(=O)N2N=C3/C(=C/c4ccccc4)CCCC3C2c2ccccc2)cccc1[N+](=O)[O-]` (stereo not given), for which the Potency result is “inactive”.
Regarding `COc1ccccc1CNC(=O)CSc1ccc(-c2ccccn2)nn1`, the Potency is 8.49 µM (active).
Turning to `Nc1nc2c(c(=O)[nH]1)C(c1ccccc1)C1=C(N2)c2ccccc2C1=O` (stereo not given), the Potency was 1.69 µM (active).
Consider `CCOc1ccc2ccccc2c1C(=O)N[C@@H]1C(=O)N2[C@@H]1SC(C)(C)[C@@H]2C(=O)O`, for which the Potency entry was “inactive”.
Turning to `Cc1cc(C)c2c(/C=C/c3ccc(N(C)C)cc3)ccnc2c1`, the Potency was 13.5 µM (active).
With `Cc1ccccc1-c1cnc(C(O)c2c(C)cccc2C)[nH]1` (stereo not given), the Potency entry is “inactive”.
To `Cc1n[nH]c(=S)n(NC(=O)CC(=O)Nn2c(=S)[nH]nc(C)c2=O)c1=O` belongs 1.2 µM (active); to `CCOCCCNC(=O)c1cc2sc(Cl)cc2n1CC`, “inactive”; to `CN(C)c1ccc(/C=C2\C(=O)/C(=C/c3ccc(N(C)C)cc3)c3ccccc32)cc1`, 5.36 µM (active).
Consider `CCN1C(=O)c2cccc3c(S(=O)(=O)N(C(C)=O)c4ccc(OC(C)=O)cc4)ccc1c23`, for which the Potency is 12 µM (active).
Under `Cc1ccc(C(=O)Oc2ccc(N3C(=O)CCC3=O)c(C)c2)cc1` stands “inactive”; under `Cc1cccc(NC2=C(NCCO)C(=O)c3ccccc3C2=O)c1`, 12 µM (active); under `O=C(/C=C\c1ccccc1)Oc1cccc2cccnc12`, 3.38 µM (active).
Consider `O=S(=O)(c1ccc(Cl)s1)N1CCc2ccccc2C1`, for which the Potency result is “inactive”.
In the case of `Nc1nc2nn(-c3ccccc3)nc2c(=O)[nH]1`, the Potency is 6.01 µM (active).
As for `CC(=O)Oc1cccc(C(=O)Nc2cccc(C(=O)Nc3ccccc3C(=O)O)c2)c1`, the Potency is 8.49 µM (active).
As for `Cc1cc(C)cc(C(=O)NC(=S)Nc2ccc3c(c2)OCCO3)c1`, the Potency entry is “inactive”.
Regarding `CC(C)c1ccc(C2c3[nH]c4ccccc4c3C[C@H]3C(=O)N(c4ccccc4C(=O)N4CCC[C@H]4C(=O)O)C(=O)N23)cc1` (stereo not given in full), the Potency result is “inactive”.
To `CCOC(=O)NNc1nncc2ccccc12` belongs “inactive”.
On to `COc1ccc(F)cc1-c1cc(NC=O)c2ncc(-c3cccc(C(F)(F)F)c3)n2c1`, for which the Potency entry was “inactive”.
Take `COc1cc(NC(=O)c2cccs2)c(OC)cc1NC(=O)Cc1ccccc1`: the Potency was 7.57 µM (active).
In the case of `COc1ccccc1-c1noc2c1C(=O)N(Cc1cn(-c3ccc(Cl)cc3)nn1)CC2`, the Potency result was “inactive”.
Turning to `O=C1/C(=C/c2ccco2)SC(=S)N1c1cccnc1`, the Potency is 15.1 µM (active).
Under `COc1cc(C(C(=O)NC2CCCCC2)N(C(=O)Cc2c[nH]c3ccccc23)c2ccc(C)cc2)cc(OC)c1OC` (stereo not given) stands “inactive”.
To `CC1=C(/C=C/C(C)=C/C=C/C(C)=C/C(=O)Nc2ccc(O)cc2)C(C)(C)CCC1` belongs “inactive”; to `Cc1cccc2cn[nH]c12`, “inactive”.
On to `CSc1nc(NCCOCCO)c2sc3nc(-c4ccco4)c4c(c3c2n1)CCC4`, for which the Potency was 5.36 µM (active).
On to `COc1ccc(N2CCN(C(=O)c3cc(-c4cc(OC)ccc4OC)nc4ccccc34)CC2)cc1`, for which the Potency was 13.5 µM (active).
With `CCOC(=O)CNC(=O)C1CCCN(c2ncccn2)C1` (stereo not given), the Potency entry is “inactive”.
In the case of `COc1ccc(NC(=O)CN(C)C(=O)c2cccc(-n3cccc3)c2)cc1`, the Potency entry was “inactive”.
For the compound `CCOc1ccc(NC(=O)c2sccc2-n2cccc2)cc1`, the Potency entry was “inactive”.
For the compound `COc1cccc(OC)c1C(=O)OCC(=O)NCC1CCCCC1`, the Potency entry is “inactive”.
For `CCOc1ccc(S(=O)(=O)NCc2ccc(C)cc2)c2cccnc12`, the Potency result was “inactive”.
`Cc1coc2c(C)c3oc(=O)c(CCC(=O)N4CCC(C(=O)NCCCC(=O)O)(c5ccccc5)CC4)c(C)c3cc12`: the Potency is 15.1 µM (active).
In the case of `Nc1nc2cc3ccccc3cc2[nH]c1=O`, the Potency result is “inactive”.
To `COc1cc(NC(=O)CN2C(=O)CSc3ccc(S(=O)(=O)N4CCCC4)cc32)cc(OC)c1` belongs “inactive”; to `O=S(=O)(Nc1nnc(-c2ccccc2)s1)c1ccc(Cl)cc1`, 16.9 µM (active); to `COc1ccc(C2CC(c3ccccc3OC(=O)/C=C/c3ccccc3)=NN2C(C)=O)cc1` (stereo not given), 1.69 µM (active).
With `CCOc1ccc(Nc2nc(N)nc(CN(C)C3CCCCC3)n2)cc1`, the Potency entry is “inactive”.
Take `Cn1c(=O)cc2c3c(c(N4CCCCC4)ccc31)C(=O)c1ccccc1-2`: the Potency is 3.79 µM (active).
As to `COc1cc2c(cc1OC)C(c1ccc([N+](=O)[O-])cc1)NCC2` (stereo not given), the Potency entry was “inactive”.
Consider `COCCN(Cc1cc2cc3c(cc2nc1Cl)OCO3)C(=O)Nc1ccc(OC)cc1`, for which the Potency entry is “inactive”.
`CCOC(=O)c1c(C)oc2c1c(C=NCc1ccccn1)c(O)c1ccccc12`: the Potency was 15.1 µM (active).
For `CCN(CC)S(=O)(=O)c1cc(OC)ccc1N=Nc1ccc(O)c2ncccc12`, the Potency result is “inactive”.
Take `Oc1ccc(-c2nc3c4c(ncn3n2)-c2ccccc2CC42CCCC2)cc1`: the Potency entry is “inactive”.
On to `CCOc1cc(/C=C2\C(=N)N3N=C(CC)SC3=NC2=O)ccc1OCCOc1ccc(NC(C)=O)cc1`, for which the Potency is 3.79 µM (active).
As to `C[n+]1ccc(/C=C/c2cc[n+](C)c3ccccc23)c2ccccc21`, the Potency was 15.1 µM (active).
Turning to `CCc1cnc2ccccc2c1/C=C/c1ccc(N(C)C)cc1`, the Potency is 10.7 µM (active).
For the compound `C=CCn1c(C)cc(C(=O)COc2ccc(N(C)S(=O)(=O)c3ccc(NC(C)=O)cc3)cc2)c1C`, the Potency result was “inactive”.
Regarding `CC1=NN(c2ccccc2)C(=O)/C1=C\C=C1/N(C)c2ccccc2C1(C)C`, the Potency was 9.53 µM (active).
For `CC(=O)c1ccc(NS(=O)(=O)c2cccc(C(=O)Nc3ccccc3C(=O)O)c2)cc1`, the Potency was 15.1 µM (active).
In the case of `COc1ccc([C@H]2CC(=O)C=C(c3ccnc4ccc(Cl)cc34)C2)cc1`, the Potency result was “inactive”.
Under `NC(=O)c1c(NC(=O)c2cnccn2)sc2c1CCCC2` stands 0.301 µM (active).
With `CCC(=O)N1N=C(c2ccc(C)o2)CC1c1ccc(N(C)C)cc1` (stereo not given), the Potency result is “inactive”.
